# Hits are enriched below; roughly 4% of the tested compounds scored in any of these assays.
# Caspase-7 inhib: allosteric or competitive inhibitors of human caspase-7 | hit rate 0.02% among 75,000 | Potency, µM (top dose mostly 57.5 µM), for the others: at the highest dose activity change, negative = inhibition, most hits filed as inhibitors | recombinant caspase-7, Ac-DEVD-AFC fluorescence rate | P55210; active = well fitted inhibition curve with a large enough effect in the main read-out, with a control signal flat, not every such curve was filed as active; inconclusive = small, poorly fitted or top-dose-only effect, or a change in a side signal; note: % of control where 0% means no effect
# FLuc inh: inhibitors of firefly luciferase; P08659; purified firefly luciferase, luminescence, 8 min; Potency, µM (series often up to 57.1 µM), without a hit: at the top dose activity change, negative = inhibition, most hits filed as inhibitors; hit rate 2.2% among 72,000; note: % is set by controls: 0 for no effect and ±100 for the full control effect; nearly all actives have a fitted effect of over 40% in size
#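 Inhibition of light generation by firefly luciferase from ATP and luciferin was profiled with concentration-response curves per sample, ATP held at 10 uM within the enzyme's linear range. Plates were read by luminescence after an 8-minute ambient incubation.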
# Casp1 inh: allosteric or competitive inhibitors of human caspase-1. P29466. Caspase-1 enzyme, Ac-WEHD-AFC fluorogenic rate. Potency, µM (doses to about 57.5 µM), for inactives: at the highest dose activity change, negative = inhibition, actives largely listed as inhibitors. hit rate 0.03% among 75,000. AID 900;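 note: plate controls were vehicle for no effect and no substrate for full effect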
# Tau filament bind: binds recombinant human tau filaments; recombinant tau filaments, thioflavin S fluorescence, 15 h; filaments grown with octadecylsulfate alongside compound; Potency, µM (doses to about 57.1 µM), for the others: at the highest dose activity change, negative = inhibition; hit rate 2% among 71,000; AID 596;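 note: % is set by controls: 0 for no effect and ±100 for the full control effect; actives lower thioflavin S fluorescence by blocking filaments or displacing dye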
#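 Assay mix: 1 uM His-tagged tau, 30 uM sodium octadecylsulfate, thioflavine S dye in HEPES/NaCl/DTT buffer. Compound is added prior to the inducer. Fluorescence after 15 h at 37 C.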
# PK Bst: alters activity of Bacillus stearothermophilus pyruvate kinase | purified pyruvate kinase, luminescence ATP production; ribose 5-phosphate activator present at AC10 | Potency, µM | hit rate 1.2% among 51,000 | AID 361; in the data active = potency below about 11 µM; inconclusive = mostly about 12 µM to 25 µM;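 the screen sought inhibitors and activators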;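 note: scaled between full activation by ribose 5 phosphate and full inhibition by luteolin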
# * marks the source's active call; other numbers are inactive results; i = inactive; ? = inconclusive; . = no result given; ! = repeats disagree; [ ] = another dose, or the depositor's remark. Unless noted, calls come from the whole dose curve; as a rule, active = well fitted curve in the direction sought with a large enough effect; inconclusive = small, poorly fitted or top-dose-only effect, or another doubt; inactive = no such curve, though single readings can be large; an effect the other way counts as inactive or inconclusive. Potency is the fitted concentration of half-maximal effect.
SMILES,Caspase-7 inhib,FLuc inh,Casp1 inh,Tau filament bind,PK Bst
COC(=O)c1[nH]c2cc(OC)c(OC)cc2c1NC(=O)c1cccc(OC)c1,1.9%,7.94µM*,0.4%,-1.7%,i
CC(=O)Nc1ccc(CN2CCCCCCC2)cc1,0.6%,.,-4.0%,.,.
Cc1noc(C)c1C(=O)N1CCC2(CCCN(Cc3nccs3)C2)CC1,-1.4%,1.4%[11.4 µM],-1.0%,1.5%,.
COc1ccc2nc(SCC(=O)Nc3ccc(S(=O)(=O)N4CCCC4)cc3)c(C#N)cc2c1,?,4.1%,.,24.7%,>57
COCCn1c(=N)c(C(=O)NCc2ccco2)cc2c(=O)n3ccccc3nc21,?,5.7%,.,94.6%,>57
Clc1ccc(N2CCN(Cc3c[nH]c4ncccc34)CC2)cc1,-7.4%,-2.7%,-3.2%,39.8µM*!,.
C[C@@H]1/C=C\CC(=O)OC[C@H]2O[C@@H](C=C[C@@H]2O)[C@H](C)/C=C\CC(=O)OC1,0.5%[11.5 µM],0.7%[11.4 µM],2.3%[11.5 µM],.,.
COc1ccc2[nH]cc(CCNc3nc(-c4cccc(C#N)c4)nc4ccccc34)c2c1,-6.6%,-8.5%[2.29 µM],-7.7%,?,.
C=CCn1c(/N=C/c2ccc(N(C)C)cc2)nc2ccccc21,-16.5%,3.98µM*,-13.9%,-1.0%,1.41*
Cn1c(C(=O)Nc2ccc3c(c2)OCO3)cc2sccc21,-1.7%,7.94µM*,0.7%,12.6µM*,6.37*
O=C(/C=C\Nc1ccc2c(c1)OCO2)c1ccccn1,?,0.631µM*,.,126.7%,.
N=C1C(c2ccccc2)=C(O)C2CCc3ccccc3N12 (centres undefined),-3.2%,-0.2%,1.5%,-5.1%,.
CCOC(=O)NC[C@H](Cc1ccc(OCCc2nc(-c3ccccc3)oc2C)cc1)N/C(C)=C\C(=O)c1ccc(C(F)(F)F)cc1,-1.5%,.,-6.4%,.,.
CC(C)c1ccc2oc(-c3cc(N)ccc3O)nc2c1,-9.9%,0.501µM*,-11.3%,3.16µM*,.
O=C(c1cc(-c2ccccc2O)on1)N1CCc2ccccc2C1,-8.2%,-8.4%,-3.0%,170.7%,.
c1ccc2c(c1)c1ccccc1n2Cn1c2ccccc2c2ccccc21,-0.8%[11.5 µM],-1.1%[11.4 µM],-1.7%[11.5 µM],-3.1%[11.4 µM],.
COc1cccc(Nc2ncc3nc(CCc4ccccc4)c(=O)n(CCC#N)c3n2)c1,?,2.2%[11.4 µM],.,3.9%,.
CC(C)(C)c1cc(O)c(C(C)(C)C)cc1O,0.3%,-1.2%,3.0%,?,.
O=C(Nc1cnn(Cc2ccc(F)cc2)c1)c1cc2nc(-c3ccco3)cc(C(F)(F)F)n2n1,-0.4%,3.0%,0.0%,15.8µM*,>57
O=C(Nc1ccc(N2CCOCC2)cc1)c1cc2ccccc2o1,-5.5%,.,-6.9%,.,.
Nc1c(S(N)(=O)=O)cc(S(N)(=O)=O)cc1S(N)(=O)=O,-0.8%[11.5 µM],2.3%[11.4 µM],-2.0%[11.5 µM],-3.9%[11.4 µM],.
Nc1c(-c2ccccc2)n[nH]c1-c1ccccc1,-4.0%,?,-0.7%,1.4%,.
CN(C)c1ccc(-c2ccc3ncnc(N4CCNCC4)c3c2)cc1,-3.5%,0.3%[2.29 µM],-6.1%,12.6µM*,.
CCOC(=O)CN1CC23C=CC(O2)C(C(=O)Nc2ccc(OC)cc2OC)C3C1=O (centres undefined),-1.0%,2.1%,-3.8%,-9.6%,.
CC1CCN(C(=O)c2cc(-c3ccccc3O)on2)CC1,-1.3%,10µM*,-1.3%,10.4%,.
SMILES,Caspase-7 inhib,FLuc inh,Casp1 inh,Tau filament bind,PK Bst
O=C(CN1C(=O)c2ccccc2C1=O)N1CCN(c2ccccn2)CC1,0.3%,2.9%,0.8%,1.7%,>57
CC(C)CC(=O)Nc1ccc(-c2cn3ccsc3n2)cc1,0.0%,3.16µM*,-1.6%,12.6µM*,2.67*
O=c1c(-c2ccccc2)nc2cnc(Oc3ccccc3)nc2n1C[C@H]1CCCO1,?,0.3%[11.4 µM],.,-16.2%,.
Cc1cc(Cl)cc2c1NC(=O)[C@]21[C@@H]2C(=O)N(Cc3ccccc3)C(=O)[C@@H]2[C@@H]2CCCN21,-8.3%,-1.9%,-10.6%,25.1µM*,>57
CCOc1ccc(N2C(=O)CC(N3CCN(c4ccccc4F)CC3)C2=O)cc1 (centres undefined),-5.7%,-0.5%,-8.4%,7.5%,.
CCc1c2c(nc3cccc(OC)c13)OC(CC)C2 (centres undefined),0.5%,.,-4.2%,-4.8%,.
O=C1Cc2ccccc2C(=O)N1CCc1ccccc1,6.31µM*,-26.8%,5.01µM*,-1.1%,.
CC(C)c1ccc2c(c1)CC[C@@H]1[C@@](C)(CN)CCC[C@@]21C,.,1.0%[11.4 µM],.,31.6µM*,.
O=c1/c(=C/c2ccccn2)sc2nc3ccccc3n12,-6.6%,0.251µM*,-5.7%,0.501µM*,.
Cc1cccc2cc3c(N)c(C(=O)N4CCOCC4)sc3nc12,-8.7%,15.8µM*,-5.1%,-25.4%,?
O=C(Nc1ccc2c(c1)OCO2)c1cccs1,-1.2%,?,-1.2%,-11.2%,.
Cc1cc(O)c(C(C)(C)C)cc1Sc1cc(C(C)(C)C)c(O)cc1C,-9.6%,.,-4.9%,20µM*,.
CO[C@H]1COC(=O)[C@H](C)COC(=O)C/C=C\[C@@H](C)[C@H](OC)COC(=O)C/C=C\[C@@H]1C,0.3%[11.5 µM],2.0%[11.4 µM],-4.1%[11.5 µM],.,.
CCOc1ccc(C2c3c(oc4cc(C)c(C)cc4c3=O)C(=O)N2CCCN2CCOCC2)cc1 (centres undefined),-2.7%,0.9%,-1.5%,15.8µM*,.
O=C(O)CCN1C(=O)c2ccccc2C1=O,0.7%,1.2%,2.2%,0.4%,>57
COC(=O)NC(/C(C(=O)OC)=C(\C)NCc1ccccc1)c1cccc(C)c1 (centres undefined),-0.8%[11.5 µM],.,-1.2%[11.5 µM],.,.
CCCCc1cc(=O)oc2cc(C)c(CN3CCCC3)c(O)c12,-17.7%,0.4%,-9.1%,20µM*,>57
COc1ccc(OC)c(NC(=O)c2cc3sccc3n2C)c1,0.8%,-26.2%,-0.8%,-8.7%,.
C=CCN(CC=C)c1nc2ccccc2nc1C(C#N)C(=O)OCCOC (centres undefined),?,0.5%,.,172.6%,>57
COC(=O)c1cccc(NC(=O)NC2CCCN2S(=O)(=O)c2ccc(Cl)cc2)c1 (centres undefined),3.7%,2.1%,1.0%,6.8%,9.55*
COc1ccc(CCNc2nc(-c3sc(N)nc3C)cs2)cc1OC,-4.4%,-6.4%,-5.0%,15.8µM*,.
O=c1cnc2cnc(Oc3cccc(Cl)c3)nc2n1Cc1ccc(F)cc1,-11.5%,0.8%[11.4 µM],-7.8%,15.8µM*,.
CCc1nnc(NC(=O)Nc2ccc(OC)cc2)s1,0.6%,-18.0%,0.1%,-0.9%,>57
CC(=O)OC[C@@H]1O[C@H](C/C=N\OC[C@@H](O)[C@H]2O[C@H]3OC(C)(C)O[C@H]3[C@@H]2O)C=C[C@@H]1OC(C)=O,2.1%[11.5 µM],-1.1%[11.4 µM],-2.8%[11.5 µM],.,.
Clc1ccc(Cl)c(Cl)c1Cl,0.0%,.,-1.0%,-2.2%,.
COc1cccc(/C=N/NC(=O)c2cc(-c3ccc(C)cc3)n[nH]2)c1O,-9.1%,.,-2.9%,.,.
O=C(Cn1nnc2c(cnn2-c2ccc(F)cc2)c1=O)OC1CCCCC1,-4.0%,-6.4%,-4.3%,20µM*,>57
CCCCCCN,-2.7%,.,1.4%,0.0%,.
COc1cc(CNCCO)ccc1OCC(=O)Nc1ccc(Br)cc1,-1.3%,0.6%,-3.1%,-2.5%,>57

# Screening results from PubChem.
